Values joined by “and” are separate entries in the source; they are usually repeats but may differ in a detail not shown here. Identical values can stand only once. Out of some 350,000 compounds screened, about 6,000 (1.7%) were called active. Another 5% or so got no clear call; they are omitted. Rule as the data show it: active = CPE inhibition above about 20% (passing the limit was not always enough); inconclusive = no clear call, values can overlap the other calls; tested in BHK-21 cells. The full list was thinned out, with actives kept by preference.

This note sets out measurements from PubChem BioAssay AID651640 (Broad Institute, 2012).

This assay can be described thus: protection of cells from dengue 2 killing – plate reader, single concentration, primary screen (AID 651640).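 Also: 0% = median of neutral control wells and 100% = median of positive control wells.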 Particulars: DENV2-infected cells, cytopathic effect rescue, at 9.99 µM, active compounds read high.
In the case of `COC(=O)CCCCCN1C(=O)NC(c2ccc(-c3ccccc3)cc2)C(C(=O)OCc2ccccc2)=C1C` (configuration not stated), the CPE inhibition was -1.13% (inactive).

Consider `CCOC(=O)C1CCN(Cc2c(C(=O)N3CCOCC3)nc3c(C)cccn23)CC1`, for which the CPE inhibition was 115% (active).

For the compound `Cc1cccn2c(CN(C)C3CCCc4ccccc43)c(C(=O)N3CCOCC3)nc12` (configuration not stated), the CPE inhibition is -1.26% (inactive).

Take `CC(C)NC(=O)N(C)C[C@H]1Oc2c(NC(=O)Nc3ccc(F)cc3)cccc2C(=O)N([C@@H](C)CO)C[C@@H]1C`: the CPE inhibition was 10.9% (inactive).

On to `N#C[C@@H]1[C@H](c2ccc(C#Cc3cccc(F)c3)cc2)[C@@H](CO)N1C(=O)C1CCCC1`, for which the CPE inhibition is 3.79% (inactive).

For `COc1cccc(S(=O)(=O)N(C)C[C@@H]2Oc3ncc(-c4cccc(C(=O)N(C)C)c4)cc3C(=O)N([C@H](C)CO)C[C@@H]2C)c1`, the CPE inhibition is 9.65% (inactive).

With `C[C@H]1CN([C@@H](C)CO)C(=O)Cc2cc(NC(=O)CCCCCC(=O)Nc3ccccc3N)ccc2O[C@H]1CN(C)C(=O)Nc1ccc(F)cc1`, the CPE inhibition was 6.87% (inactive).

Consider `O=C(COc1ccccc1)Nc1ccc(C(=O)N2CCCC2)cc1`, for which the CPE inhibition was -2.25% (inactive).

In the case of `Cc1ccccc1NC(=O)Cc1nc(COC(=O)CNC(=O)c2ccc(Cl)cc2Cl)cs1`, the CPE inhibition was -7.77% (inactive).

For `CCCCN(C)CCCNC(=O)c1cc(-c2cccs2)nc2ccccc12`, the CPE inhibition is 41.4% (active).

In the case of `COc1ccc(N(CC(=O)N/N=C/c2cccs2)S(=O)(=O)c2ccc(OC)c(OC)c2)cc1`, the CPE inhibition was 6.81% (inactive).

Turning to `O=C(OCc1ccccc1)N1CCC2CC1c1cc(N3CCN(S(=O)(=O)c4cc(Cl)cc(Cl)c4)CC3)ccc12` (configuration not stated), the CPE inhibition is -5.76% (inactive).

As to `CCOc1ccc(C(=O)Nc2ccc(CN3CCOCC3)cc2)cc1Cl`, the CPE inhibition is 29.8% (active).

For `COc1ccccc1NC(=O)N1CC(=O)N2[C@H](CO)[C@H](c3ccc(C#Cc4ccccc4)cc3)[C@H]2C1`, the CPE inhibition is 8.69% (inactive).

On to `COc1ccc(NC(=O)N2C[C@H](O)COC[C@H]3O[C@@H](CC(=O)NC4Cc5ccccc5C4)CC[C@@H]32)cc1`, for which the CPE inhibition is -9.25% (inactive).

On to `CNC[C@@H]1Oc2c(NC(=O)Nc3ccc(F)cc3)cccc2C(=O)N([C@@H](C)CO)C[C@@H]1C`, for which the CPE inhibition is 0.246% (inactive).

Regarding `O=C(C[C@H]1CC[C@H](NC(=O)CCN2CCCCC2)[C@@H](CO)O1)Nc1ccccc1`, the CPE inhibition is -7.71% (inactive).

On to `CCO[C@H]1OC(C(=O)O)=C[C@@H](C2CCCCC2)[C@@H]1CCCO`, for which the CPE inhibition is 45.4% (active).

As for `COc1ccccc1NC(=O)N[C@H]1C=C[C@@H](CC(=O)N[C@@H](C)c2ccccc2)O[C@@H]1CO`, the CPE inhibition is 20.2% (active).

On to `COc1ccc(S(=O)(=O)N2C[C@@H](O)COC[C@H]3O[C@@H](CC(=O)NCCN4CCCCC4)CC[C@@H]32)cc1`, for which the CPE inhibition is 2.39% (inactive).

Consider `CN(C)CC(=O)N[C@@H]1CC[C@H](CCn2cc(C3CCCC3)nn2)O[C@H]1CO`, for which the CPE inhibition was 77.7% (active).

Regarding `CN1c2ccc(Br)cc2[C@@H]2[C@@H](CCN2C(=O)Cc2ccccc2)[C@@H]1CO`, the CPE inhibition is 0.742% (inactive).

Regarding `C[C@@H]1CN([C@H](C)CO)C(=O)Cc2cc(NC(=O)Nc3cccc4ccccc34)ccc2O[C@@H]1CN(C)Cc1ccc(C(F)(F)F)cc1`, the CPE inhibition was 20.3% (active).

As to `COc1ccccc1C#Cc1ccc([C@H]2[C@H](CO)N3CCCCN(C(=O)C4CCC4)C[C@@H]23)cc1`, the CPE inhibition was -8.41% (inactive).

In the case of `O=C(O)C1CCCCC1C(=O)N1CCN(S(=O)(=O)c2ccc(F)cc2)CC1` (configuration not stated), the CPE inhibition was 70.6% (active).

Regarding `C[C@H](CO)N1C[C@H](C)[C@@H](CN(C)Cc2ccc(C(F)(F)F)cc2)Oc2ccc(NC(=O)Cn3cnnn3)cc2CC1=O`, the CPE inhibition was 7.25% (inactive).

`CO[C@H]1CN(C)C(=O)c2ccc(NC(=O)C3CCOCC3)cc2OC[C@H](C)NC[C@H]1C`: the CPE inhibition is -0.477% (inactive).

Turning to `O=S(=O)(Cc1ccccc1)N1CCCCN2[C@@H](CO)[C@@H](c3ccc(-c4ccc(F)cc4)cc3)[C@@H]2C1`, the CPE inhibition was -23% (inactive).

As to `O=C(Nc1cc(F)ccc1F)N1CCCCN2[C@H](C1)[C@H](c1ccc(-c3cccnc3)cc1)[C@@H]2CO`, the CPE inhibition was -2.73% (inactive).

In the case of `C[C@@H]1CN([C@H](C)CO)S(=O)(=O)c2ccc(C#C[C@@H](C)O)cc2O[C@H]1CN(C)C(=O)CC1CC1`, the CPE inhibition is -1.93% (inactive).

In the case of `CCOC(=O)C1=CC[C@@H](c2ccccc2)N(S(=O)(=O)c2ccc(C)cc2)[C@H]1c1cccc(OC)c1`, the CPE inhibition was -3.53% (inactive).

Turning to `CC(=O)N1C[C@@H]2[C@H](c3ccccc31)[C@H](CO)N2C(=O)Nc1ccc(F)cc1`, the CPE inhibition is -5.97% (inactive).

In the case of `COc1ccc2c3c(n(C)c2c1)[C@@H](CO)N(CC1CC1)CC31CCN(C(=O)c2cccc(F)c2)CC1`, the CPE inhibition is -5.77% (inactive).

As to `COc1ccccc1NC(=O)N1C[C@H]2[C@@H](c3ccccc31)[C@@H](CO)N2C(=O)C1CCCC1`, the CPE inhibition was -7.24% (inactive).

On to `O=S(=O)(c1ccccc1)N1CC[C@@H]2[C@H]1c1cc(C#Cc3cccc(F)c3)ccc1N[C@@H]2CO`, for which the CPE inhibition is -8.72% (inactive).

Regarding `C/C=C/c1ccc([C@@H]2[C@@H](CO)N(CC3CCCC3)C23CN(S(=O)(=O)CC)C3)cc1`, the CPE inhibition was -5.75% (inactive).

As to `COc1ccc2c3c([nH]c2c1)[C@H](CO)N(C(=O)Nc1ccc(F)cc1)CC31CCN(C(=O)Nc2c(C)noc2C)CC1`, the CPE inhibition was -3.75% (inactive).

Turning to `CC(C)NC(=O)Nc1ccc2c(c1)C(=O)N([C@H](C)CO)C[C@@H](C)[C@@H](CN(C)C(=O)c1ccncc1)OCCCC[C@H](C)O2`, the CPE inhibition is -1.8% (inactive).

Consider `CCOC(=O)/C=C/c1ccc(C(F)(F)F)cc1S(=O)(=O)NC(C)(C)C`, for which the CPE inhibition is 23.6% (active).

In the case of `Cc1noc(C)c1NC(=O)Nc1ccc2c(c1)C(=O)N([C@H](C)CO)C[C@@H](C)[C@H](CN(C)S(=O)(=O)c1ccc(Cl)cc1)OCCCC[C@H](C)O2`, the CPE inhibition was -4.55% (inactive).

`COc1ccc(C#Cc2cnc3c(c2)C(=O)N([C@@H](C)CO)C[C@H](C)[C@@H](CN(C)C(C)=O)O3)cc1`: the CPE inhibition is 2.83% (inactive).

`Cc1noc(C)c1NC(=O)Nc1ccc2c(c1)C(=O)N([C@@H](C)CO)C[C@H](C)[C@H](CN(C)Cc1ccc(C(=O)O)cc1)OCCCC[C@@H](C)O2`: the CPE inhibition was -4.14% (inactive).

Regarding `CC(C)C1C(=O)N(Cc2cn(CCC3OCCO3)nn2)CCS(=O)(=O)N1Cc1ccc(-c2ccccc2C(F)(F)F)cc1` (configuration not stated), the CPE inhibition is -6.47% (inactive).

Take `COC(=O)[C@@H]1[C@@H](CO)[C@@H]2Cn3c(ccc(C4=CCCC4)c3=O)[C@@H]2N1Cc1cncnc1`: the CPE inhibition was -0.488% (inactive).

In the case of `COCC#Cc1cnc2c(c1)C(=O)N([C@@H](C)CO)C[C@H](C)[C@@H](CN(C)Cc1ccccc1)O2`, the CPE inhibition is 7.93% (inactive).

Take `CCCC#Cc1cnc2c(c1)C(=O)N([C@H](C)CO)C[C@@H](C)[C@@H](CN(C)C(=O)C1CCOCC1)O2`: the CPE inhibition is -8.59% (inactive).

For `CCCNC(=O)N1[C@@H](C#N)[C@H](c2ccc(-c3ccc(C(=O)N(C)C)cc3)cc2)[C@@H]1CO`, the CPE inhibition is -5.96% (inactive).

Consider `C[C@@H]1CCCCO[C@H](CN(C)Cc2ccccc2)[C@H](C)CN([C@@H](C)CO)C(=O)c2cc(NC(=O)Nc3cccc4ccccc34)ccc2O1`, for which the CPE inhibition is -25.3% (inactive).

In the case of `CN(C)CC(=O)N1[C@H](C(=O)NC2CCC2)[C@@H](CO)[C@@H]2Cn3c(ccc(-c4ccc(F)cc4)c3=O)[C@@H]21`, the CPE inhibition is 2.93% (inactive).

With `COc1ccc(NC(=O)N(C)C[C@@H]2Oc3ccc(NS(=O)(=O)c4ccc(OC)cc4)cc3CC(=O)N([C@H](C)CO)C[C@H]2C)cc1`, the CPE inhibition is 11.3% (inactive).

For the compound `CCCC#Cc1ccc([C@@H]2[C@@H](C#N)N(C(=O)C3CC3)[C@H]2CO)cc1`, the CPE inhibition was -11.5% (inactive).

For `CNC[C@@H]1Oc2cc(C#CC3CCCC3)ccc2S(=O)(=O)N([C@@H](C)CO)C[C@@H]1C`, the CPE inhibition was 3.46% (inactive).

Regarding `Cc1ccc(S(=O)(=O)N(C)C[C@@H]2OCCCC[C@@H](C)Oc3ccc(NS(=O)(=O)c4ccccc4)cc3C(=O)N([C@H](C)CO)C[C@@H]2C)cc1`, the CPE inhibition is 0.648% (inactive).

In the case of `O=C(Cc1ccncc1)N1C[C@@H]2N[C@H](C1)C2c1ccc(-c2ccc(F)cc2)cc1` (some centres not stated), the CPE inhibition was 21.5% (active).

Turning to `CC(=O)C1=C(C)N(Cc2ccccc2)C(=S)NC1c1cccc(Br)c1` (configuration not stated), the CPE inhibition was -5.19% (inactive).

`COc1ccc(NC(=O)Nc2ccc3c(c2)C(=O)N([C@@H](C)CO)C[C@H](C)[C@@H](CN(C)C(=O)Nc2cccc4ccccc24)OCCCC[C@@H](C)O3)cc1`: the CPE inhibition was -3.89% (inactive).

Regarding `O=C(NC[C@@H]1[C@H](c2ccccc2)[C@H](CO)N1CC1CCCC1)c1cccnc1`, the CPE inhibition is 54.5% (active).

With `O=C(C[C@@H]1CC[C@H]2[C@@H](COC[C@H](O)CN2S(=O)(=O)c2ccccc2)O1)NCCN1CCCC1`, the CPE inhibition is -4.25% (inactive).

Take `C/C=C(\C)C(=O)NCCN1C2=NC[C@H](Cc3ccc(O)cc3)N2C[C@@H]1Cc1ccc(OC)cc1`: the CPE inhibition is 77.3% (active).

As to `CCC(=O)N1CC2(C1)CN(Cc1ccccc1Cl)[C@@H](CO)c1[nH]c3cc(OC)ccc3c12`, the CPE inhibition was 1.97% (inactive).

With `C[C@@H]1CCCCO[C@@H](CN(C)C(=O)CCCN(C)C)[C@@H](C)CN([C@H](C)CO)C(=O)c2cc(NC(=O)Nc3ccc(F)cc3)ccc2O1`, the CPE inhibition is 26.3% (active).

As to `O=C(Nc1ccccc1)N[C@@H]1CC[C@H](CCn2cc(C3(O)CCCC3)nn2)O[C@@H]1CO`, the CPE inhibition is -11.6% (inactive).

Turning to `COc1ccc(NC(=O)N(C)C[C@@H]2OCCCC[C@@H](C)Oc3ccc(NC(=O)NC4CCCCC4)cc3C(=O)N([C@H](C)CO)C[C@@H]2C)cc1`, the CPE inhibition was 1.54% (inactive) and 2.7% (inactive).

For the compound `O=C(NC(=S)Nc1ccc(Br)cc1F)C1CCCCC1`, the CPE inhibition is -4% (inactive).

In the case of `CC(C)(C)[S@](=O)N1Cc2cc(C(=O)N3CCCCC3)nc(-c3cccc(-c4ccccc4F)c3)c2[C@@H]1CCO`, the CPE inhibition was 1.74% (inactive).

`CCC(=O)Nc1ccc2c(c1)C(=O)N(C)[C@@H]1CC[C@H](CC(=O)NCc3ccccc3)O[C@H]1CO2`: the CPE inhibition is -3.19% (inactive).

On to `CCC(=O)N(C)C[C@@H]1Oc2ncc(-c3ccccc3OC)cc2C(=O)N([C@@H](C)CO)C[C@@H]1C`, for which the CPE inhibition was -0.292% (inactive).
